Tgondii IFNg: inhibitors of Toxoplasma gondii growth with IFN-gamma | Toxoplasma gondii growth in IFN-gamma-treated host cells; active compounds read low | activity change, negative = inhibition, % (no concentration beside the values) | actives 3.8% (n = 69,000) | AID 1259416; in the data active = activity change below about -70%, passing the limit was not always enough;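 note: host cells are HeLa cells infected with Toxoplasma gondii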
Starred values were filed as active, the others as inactive; i = inactive. Shown is part of a subset that was picked to be rich in hits.

SMILES	Tgondii IFNg
Cc1nc(CC(=O)N2CCC(c3ccccc3C(=O)O)C2)cs1 (configuration not stated)	31
Cc1occc1C(=O)N1CCC2(CC1)OC(C(=O)N1CCCC1)Cn1ccnc12 (configuration not stated)	2
c1csc(-c2cncc(-c3nnc(-c4cccc5ccccc45)o3)c2)c1	-102*
CCOCC1CN(C(=O)c2cc(C)on2)Cc2ncn(CC3CC3)c21 (configuration not stated)	134
CCn1c(C2CCCN(C(=O)Cc3ccc4c(c3)OCO4)C2)nn(C)c1=O (configuration not stated)	7
CCOC(=O)N1CCN(C(=O)c2ccc(N3CCC(NCc4cccs4)CC3)cc2)CC1	-2
COc1ccc(NC(=O)c2nnn(Cc3nc(-c4ccccc4OC)oc3C)c2C)cc1OC	-2
FC(F)(F)CCc1ccnc(-c2ccn[nH]2)n1	-1
CSc1ccc(NC(=O)N2CCC(c3nc(C(=O)N4CCCC4)c(C)o3)CC2)cc1	-84*
c1ccc(CNc2ccc(C3c4ccccc4Oc4ccccc43)cc2)cc1	-97*
CCn1cc(S(=O)(=O)NCCC(c2ccccc2)c2ccc3c(c2)OCO3)cn1 (configuration not stated)	15
CCOc1ccccc1NC(=O)c1nnn(Cc2nc(-c3ccc(OC(C)C)cc3)oc2C)c1C	33
Cc1cccc(-c2c(-c3ccccc3)ncn2CCCN2CCNC(=O)C2)c1	-13
O=c1[nH]c2cc3c(cc2cc1CN(CCO)Cc1nnnn1Cc1ccccc1)OCCO3	-82*
Cn1cc(CN2C[C@H]3CCCO[C@H]3[C@H](NS(C)(=O)=O)C2)cn1	-2
Cn1nc(C(F)(F)F)c(-c2ccc(Br)cc2)c1NC(=O)C1CCC1C(=O)O (configuration not stated)	-10
CN(Cc1nc2ccc(F)cc2[nH]1)C1CCN(C(=O)c2ccccc2)CC1	0
COc1ccc(-c2nc(CCNC(C)=O)cs2)cc1	i
COc1ccc(Cl)cc1NC(=O)Nc1ccc(-c2nc(-c3ccccc3)co2)cc1	1
COc1ccc(-c2nn3c(Cn4nnc5ccccc54)nnc3s2)cc1	7
CCN(CC)CCN(C)Cc1nc(Cc2ccccc2F)no1	-41
CCC(CN1CCOCC1)NC(=O)Cc1coc2cc(C)cc(C)c12 (configuration not stated)	-82*
Oc1ccc(OCc2ccccc2)cc1	-33
Cc1oc(-c2ccc(C(=O)NCCN3CCOCC3)cc2)nc1CN1CCc2ccccc21	55
O=C(CC1Nc2c3ccccc3nc(=S)n2C1=O)N1CCC(O)(c2cccc(C(F)(F)F)c2)CC1 (configuration not stated)	18
SMILES	Tgondii IFNg
Cc1ccc(C)n1CCN1CCN(C(=O)c2cccc(C(F)(F)F)c2)CC1	-50
Cc1ccc(S(=O)(=O)NCCc2csc(-c3ccc(Cl)cc3)n2)cc1C	-83*
c1ccc(-c2cc(Cn3cnnc3)[nH]n2)cc1	-46
Cc1oc(C2CCN(S(=O)(=O)c3cc(F)ccc3F)CC2)nc1C(=O)N1CCCC1	-13
O=C(Cn1c(=O)ccc2cc(S(=O)(=O)N3CCCC3)ccc21)Nc1ccc2c(c1)OCO2	-14
CCCCOc1ccc(CNC(=O)Cn2ncc3c(N4CCCCCC4)ncnc32)cc1	-99*
COc1cccc(NC2COC3(CCN(Cc4ccc(F)cc4)CC3)C2)c1 (configuration not stated)	-44
CCc1cccc(C)c1NC(=O)Cn1c(=O)cc(C(=O)N2CCCCC2)c2ccccc21	16
Cc1ccc(C(=O)Nc2ccc(-c3nc(Cn4cccn4)c(C)o3)cc2)cc1F	23
COCCCN(Cc1ccc(C)cc1)C(=O)C1CC2(CCNCC2)CN1 (configuration not stated)	4
CC(Cc1cnccn1)n1cc(-c2ccnc3ccccc23)nn1 (configuration not stated)	-11
CC1CCN(CC(C)(C)NC(=O)c2cc(-c3ccncc3)c3cnccc3n2)CC1	-14
Cc1nc(CN2C(=O)C[C@H]3[C@H]2CCN3CC2CCOCC2)cs1	-3
O=C(NCc1cccnc1)C1=NOC2(CCCN(C(=O)Cc3ccccc3)C2)C1 (configuration not stated)	-48
CO[C@@H]1CN(C)C(=O)c2ccc(NC(=O)c3ccc4c(c3)OCO4)cc2OC[C@@H](C)N(Cc2ccc3c(c2)OCO3)C[C@H]1C	-80*
C#CCOC(=O)Nc1cnc(OCC)c(C(F)(F)F)c1	-75*
COc1ccccc1C1c2[nH]c3ccccc3c2CCN1Cc1nc2ccccc2n1C (configuration not stated)	-54

Source: PubChem
